Results on 35 compounds are retold here after the supplement of paper PMC5662767.

Where a name gives a salt, the structure may show the parent alone.

This test deals with Drosophila S2 cl14 SmoIP sensor cells. Description: normalized SmoIP GFP fluorescence (untreated unstimulated = 0%, untreated Hh-stimulated = 100%); higher = more Smo activation sensor fluorescence. Particulars: compound concentration: 2 uM, 24 h.
Setting [1] is: stimulation: Hh conditioned medium (+Hh).
[2] abbreviates: stimulation: mock conditioned medium (-Hh).
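Further: flow cytometry read-out as median GFP intensity of gated cells, compounds added 30 min before Hh-conditioned or mock medium, mock-treated cells serving as unstimulated baseline.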

Regarding `C[C@H](NC(=O)[C@@H](O)c1cc(F)cc(F)c1)C(=O)N[C@@H]1C(=O)N(C)c2ccccc2-c2ccccc21`, the “normalized SmoIP GFP fluorescence” value is 145% under setting [1] and 9.98% under setting [2].
The corresponding values for `CN(NC(=O)CC(=O)NN(C)C(=S)c1ccccc1)C(=S)c1ccccc1` [Elesclomol] are 145% and 17.1%.
As for `COc1cc(OC)c(NC(=O)Nc2cc(C)on2)cc1Cl`, the “normalized SmoIP GFP fluorescence” value runs as follows: under setting [1], 114%; under setting [2], -5.98%.
The corresponding values for `CCCCc1nc2cc(/C=C/C(=O)NO)ccc2n1CCN(CC)CC` are 208% and 34.2%.
As to `CCOC(=O)c1ccc(NC2CCCCC2)c(N)c1` [ferrostatin-1-fer-1], the “normalized SmoIP GFP fluorescence” value by setting is: under setting [1], 116%; under setting [2], -3.05%.
Turning to `COc1cccc2cc(-c3nc([C@H]4CC[C@H](C(=O)O)CC4)n4ncnc(N)c34)[nH]c12`, the “normalized SmoIP GFP fluorescence” value was 54.2% under setting [1] and -5.17% under setting [2].
The corresponding values for `CCC(=O)NCC[C@@H]1CCc2ccc3c(c21)CCO3` [Ramelteon] are 95.6% and -0.588%.
The corresponding values for `CNC(=O)c1cc(Oc2ccc(NC(=O)Nc3ccc(Cl)c(C(F)(F)F)c3)cc2)ccn1` [Sorafenib-Tosylate] are 112% and 47.1%.
The corresponding values for `NC(=O)c1ncn([C@@H]2O[C@H](CO)[C@@H](O)[C@H]2O)c1N` [Acadesine] are 127% and -15.4%.
`COc1cc(OC)c2c(=O)[nH]c(-c3cc(C)c(OCCO)c(C)c3)nc2c1`: the “normalized SmoIP GFP fluorescence” value under setting [1] came to 112% and the “normalized SmoIP GFP fluorescence” value under setting [2] was -3.16%.
The corresponding values for `Cc1cc(C(C)Nc2ccccc2)c2nc(N3CCOCC3)cc(=O)n2c1` (stereo not given) are 126% and -0.265%.
The like results for `O=c1cc(-c2ccccc2)oc2cc(O)c(O)c(O)c12` [Baicalein] were, in that order, 108% and 1.24%.
The like results for `CC(C)(Oc1ccc(C2CC2(Cl)Cl)cc1)C(=O)O` (stereo not given) [ciprofibrate] were, in that order, 108% and -5.35%.
`CC1(C)CCC(c2ccc(Cl)cc2)=C(CN2CCN(c3ccc(C(=O)NS(=O)(=O)c4ccc(N[C@H](CCN5CCOCC5)CSc5ccccc5)c(S(=O)(=O)C(F)(F)F)c4)cc3)CC2)C1`: the “normalized SmoIP GFP fluorescence” value turned out to be 108% under setting [1] and 20.1% under setting [2].
The corresponding values for `Cc1cc([C@@H](C)Nc2ccccc2C(=O)O)c2nc(N3CCOCC3)cc(=O)n2c1` are 94.8% and -5.22%.
With `CN1CC(=O)N2[C@H](c3ccc4c(c3)OCO4)c3[nH]c4ccccc4c3C[C@@H]2C1=O` [Tadalafil(Cialis)], the “normalized SmoIP GFP fluorescence” value is, setting by setting: under setting [1], 94.8%; under setting [2], -0.265%.
The like results for `C[C@]1(O)C[C@@H](c2nc(-c3ccc4ccc(-c5ccccc5)nc4c3)c3c(N)nccn32)C1` were, in that order, 108% and -11%.
The corresponding values for `NC(N)=N/N=C/c1c(Cl)cccc1Cl` [guanabenz-wy-8678-acetate] are 112% and -4.7%.
Turning to `Cc1ccc(S(=O)(=O)OCC(=O)Nc2ccc(C(=O)O)c(O)c2)cc1`, the “normalized SmoIP GFP fluorescence” value under setting [1] turned out to be 112% and the “normalized SmoIP GFP fluorescence” value under setting [2] was -9.58%.
Turning to `Cc1cc(-c2ncc(CC(=O)Nc3ccc(-c4cnccn4)cn3)cc2C)ccn1`, the “normalized SmoIP GFP fluorescence” value runs as follows: under setting [1], 130%; under setting [2], -1.23%.
As for `COc1ccccc1N1CCN(CCCNc2cc(=O)n(C)c(=O)n2C)CC1` [urapidil-hydrochloride], the “normalized SmoIP GFP fluorescence” value is 110% under setting [1] and -7.96% under setting [2].
The like results for `O=S(=O)(NCCNC/C=C/c1ccc(Br)cc1)c1cccc2cnccc12` [H-89-dihydrochloride] were, in that order, 105% and 5.45%.
The corresponding values for `Nc1nccc2c1ncn2[C@@H]1C=C(CO)[C@@H](O)[C@H]1O` [3-deazaneplanocin-a-dznep] are 142% and 0.702%.
The corresponding values for `COC(=O)[C@H](c1ccccc1Cl)N1CCc2sccc2C1` [Clopidogrel-bisulfate] are 113% and 2.97%.
In the case of `CCOC(=O)c1ncn2c1CN(C)C(=O)c1cc(F)ccc1-2` [Flumazenil], the “normalized SmoIP GFP fluorescence” value under setting [1] is 110% and the “normalized SmoIP GFP fluorescence” value under setting [2] turned out to be 1.57%.
The corresponding values for `Nc1ncnc2c1c(-c1cnc3[nH]ccc3c1)nn2C1CCCC1` are 50.6% and -17.9%.
The like results for `O=C(Nc1cccc2cccnc12)c1ccc(N2C(=O)[C@@H]3[C@H](C2=O)[C@@H]2C=C[C@H]3C2)cc1` [iwr-1-endo] were, in that order, 114% and -4.92%.
For the compound `COc1cccc(-c2cc(=O)c3ccccc3o2)c1N`, the “normalized SmoIP GFP fluorescence” value under setting [1] is 115% and the “normalized SmoIP GFP fluorescence” value under setting [2] is 2.64%.
The like results for `O=C(COc1cccc2c(=O)[nH]ccc12)c1ccccc1` were, in that order, 139% and 0.334%.
`CCOC(=O)C1=C(C)NC(C)=C(C(=O)OC)C1c1cccc([N+](=O)[O-])c1` (stereo not given) [Nitrendipine]: the “normalized SmoIP GFP fluorescence” value is 117% under setting [1] and -12% under setting [2].
The like results for `O=C(O)CCCc1ccccc1` [sodium-phenylbutyrate] were, in that order, 112% and -2.93%.
The corresponding values for `CC(C)n1nc(-c2ccc3oc(N)nc3c2)c2c(N)ncnc21` are 73.9% and -0.889%.
For `O=C(O)C(O)Cc1ccc(O)c(O)c1` (stereo not given) [Sodium-Danshensu], the “normalized SmoIP GFP fluorescence” value reads like this: under setting [1], 93.6%; under setting [2], -2.82%.
The like results for `c1ccc(-c2nn3c(c2-c2ccnc4cc(OCCN5CCOCC5)ccc24)CCC3)nc1` were, in that order, 137% and 30.2%.
On to `C[C@H](N[C@@H](CCc1ccccc1)C(=O)O)C(=O)N1CCC[C@H]1C(=O)O` [Enalaprilat], for which the “normalized SmoIP GFP fluorescence” value under setting [1] was 117% and the “normalized SmoIP GFP fluorescence” value under setting [2] is -0.265%.
